Screening results from PubChem BioAssay.
SW480 rerep – A quantitative high throughput screen for small molecules that induce DNA re-replication in SW480 colon adenocarcinoma cells; SW480 DNA re-replication, Hoechst DNA content imaging, 48 h; AID 624297, 2012; 340,000 compounds, 1.8% hits; Potency, µM (titrated, usually from 46.1 µM), for the others: at the highest dose re-replication activation, hits mostly activators; also: % of control where 0% means no effect; nearly all actives have a fitted effect of over 55% in size
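Cells (250 per well) received 23 nL compound or DMSO by pin tool and were kept 48 hr at 37 C, 5% CO2. Nuclei were then stained with Hoechst for 40 min and scanned for DNA content.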
MCF10A rereplic – A quantitative high throughput screen for small molecules that induce DNA re-replication in MCF 10a normal breast cells; AID 624296, 2012; Potency, µM (top dose mostly 46.1 µM), without a hit: at the highest dose activity, positive = re-replication, usual class: activators; MCF 10A DNA re-replication, Hoechst nuclear intensity, 48 h; 350,000 compounds, 2.9% hits; also: % of control where 0% means no effect; nearly all actives have a fitted effect of over 50% in size
Gal4-VP16 FLuc – VP16 counterscreen qHTS for inhibitors of ROR gamma transcriptional activity. Drosophila S2 Gal4-VP16 UAS-luciferase, luminescence, 20 h. Potency, µM (titrated, usually from 53.6 µM), for the others: top-dose activity, negative = inhibition, hits mostly inhibitors. 310,000 compounds, 3.5% hits. AID 2546, 2010;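 also: Gal4-VP16 expression switched on by copper sulfate through the metallothionein promoter; % is scaled to controls: 0 for no effect and ±100 for the full control effect; nearly all actives have a fitted effect of over 50% in size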
RORgamma inh – qHTS for inhibitors of ROR gamma transcriptional activity. Nuclear receptor ROR-gamma (Mus musculus), P51450. Drosophila S2 Gal4-RORgamma UAS-luciferase reporter, 20 h. Potency, µM (titrated, usually from 53.6 µM), inactives show at the top dose activity change, negative = inhibition, hits mostly inhibitors. 310,000 compounds, 5.4% hits; also: % is scaled to controls: 0 for no effect and ±100 for the full control effect; nearly all actives have a fitted effect of over 60% in size
Target sequence (P51450 whole entry, looked up, the tested form may be a part): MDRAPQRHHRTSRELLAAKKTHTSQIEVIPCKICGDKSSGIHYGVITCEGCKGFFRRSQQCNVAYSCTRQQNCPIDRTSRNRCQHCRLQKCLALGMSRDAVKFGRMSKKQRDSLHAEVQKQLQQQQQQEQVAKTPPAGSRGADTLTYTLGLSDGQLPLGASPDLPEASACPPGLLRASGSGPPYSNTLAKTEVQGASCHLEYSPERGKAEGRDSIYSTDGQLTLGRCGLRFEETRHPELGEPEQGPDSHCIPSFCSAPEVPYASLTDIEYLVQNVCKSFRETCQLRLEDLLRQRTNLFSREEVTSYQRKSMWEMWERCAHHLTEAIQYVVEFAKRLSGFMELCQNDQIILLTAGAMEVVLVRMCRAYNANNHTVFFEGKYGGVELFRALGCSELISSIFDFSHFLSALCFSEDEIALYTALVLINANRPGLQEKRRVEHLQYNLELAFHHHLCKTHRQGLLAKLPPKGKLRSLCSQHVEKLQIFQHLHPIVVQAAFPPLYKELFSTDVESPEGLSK
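Using a luciferase readout, inhibitors were identified by reduced reporter activity in Drosophila cells coexpressing a copper-inducible Gal4–ROR gamma fusion and UAS-driven Photinus luciferase, incubated 20 hr after 700 uM copper sulfate.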
ELG1 DNA repair – qHTS screen for small molecules that inhibit ELG1-dependent DNA repair in human embryonic kidney (HEK293T) cells expressing luciferase-tagged ELG1; HEK293T ELG1-luciferase reporter, luminescence, 16 h; DNA damage induced by 5-fluorouridine; Potency, µM (top dose mostly 46.1 µM), for the others: at the top dose activity change, negative = inhibition, hits mostly inhibitors; 330,000 compounds, 2.3% hits; AID 504467, 2011; also: % is scaled to controls: 0 for no effect and ±100 for the full control effect; nearly all actives have a fitted effect of over 55% in size
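Overnight (16 hr) co-exposure of 2,000 cells/well to 5-fluorouridine and compound at 37 °C preceded detection. Luciferase was quantified via ONE-Glo luminescence; loss of signal denotes inhibition.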
The depositor's hits bear a star; ? = inconclusive; nt = no result given; [ ] = dose if it differs, or a comment. Rows were chosen to be rich in hits. Some 10% of all compounds tested hit in one or more screens of this group. Calls follow the shape of the dose curve; as a rule, active = well fitted curve in the direction sought with a large enough effect; inconclusive = small, poorly fitted or top-dose-only effect, or another doubt; inactive = no such curve, though single readings can be large; an effect the other way counts as inactive or inconclusive. Potency is read from the fitted curve at half-maximal effect.

SMILES	SW480 rerep	MCF10A rereplic	Gal4-VP16 FLuc	RORgamma inh	ELG1 DNA repair
COC(=O)CNC(c1ccccc1)c1cc(C)ccc1NC(=O)CNC(=O)OCc1ccccc1 (centres undefined)	0%	2%	1%	-23%	-4%
CC(C)Cn1c(SCC(=O)Nc2cccc(S(N)(=O)=O)c2)nc2ccccc2c1=O	6%	-2%	-9%	10µM*	16µM*
O=C(NC(c1ccccc1)c1cc(Cl)c2cccnc2c1O)c1cccnc1 (centres undefined)	nt	nt	0.79µM*	0.63µM*	?
NS(=O)(=O)c1ccc(NC(=S)N2CCc3ccccc32)cc1	-16%	-29%	5%	8%	-24%
COc1nc(-c2ccccc2)ccc1-c1noc(C)n1	-1%	13µM*	35%	19%	nt
CC(C)C[C@H](NC(=O)c1[nH]cnc1C(=O)N[C@H](C)c1ccccc1)C(=O)OCc1ccccc1	1%	?	5µM*	6.3µM*	5%
Cc1ccc(Cl)cc1NC(=O)CN1C(=O)NC(C)(C2CC2)C1=O (centres undefined)	?	?	nt	nt	-10%
CCCCc1ccc(CC(=O)Nc2cc(S(=O)(=O)N3CCOCC3)ccc2O)cc1	-7%	5%	nt	nt	3%
O=C(CC12CC3CC(CC(C3)C1)C2)NC(=S)N1CCCCC1	-1%	4%	3.5µM*	4.5µM*	16%
O=C(NCc1cccnc1)NC1(C(F)(F)F)Oc2ccc(Cl)cc2O1 (centres undefined)	13%	11%	?	11µM*	?
Cc1cc(NC(=O)C(C)SCC(=O)N(C)CC(=O)Nc2ccc(Br)cc2C)no1 (centres undefined)	4%	4%	13µM*	13µM*	-27%
CC(=O)Nc1ccc(NC(=O)C(C)OC(=O)CCCc2c[nH]c3ccccc23)cc1 (centres undefined)	6.5µM*	-10%	nt	nt	13%
Brc1ccc(-c2nc3ncccn3c2NC2CCCCC2)o1	-12%	?	-3%	4%	?
CCCOc1ccc(N2C(=O)CC(N3CCC(C(=O)OCC)CC3)C2=O)cc1 (centres undefined)	2%	15µM*	-2%	10%	-2%
Cc1ccc(O)c(C=Nc2cc(C)ccc2O)c1	-3%	?	20µM*	?	1%
O=CN1CCN(C(=O)c2cc3cc(Cl)ccc3[nH]2)CC1	5.2µM*	?	1%	-9%[1.91 µM]	-4%
COc1cc2c(cc1OC)C(NC(=O)C(F)(F)F)CNC2=O (centres undefined)	1%	-4%	-10%	3%	12µM*
NC(=O)[C@@H]1CCCN1Cc1c(C(=O)N2CCc3ccccc3C2)nc2ccc(Cl)cn12	-1%	1%	-3%	11%	1%
CCCNC(=O)OC[C@@H]1O[C@H](CCO/N=C(\C)CCC(=O)OC[C@@H]2O[C@H](c3ccccc3)C=C[C@@H]2Oc2ccc(OC)cc2)C=C[C@@H]1Oc1ccc(OC)cc1	nt	nt	1%[10 µM]	-18%[10 µM]	nt
CC1C(=O)Nc2ccc(S(=O)(=O)N3CCN(c4cccc(C(F)(F)F)c4)CC3)cc2NC1=O (centres undefined)	345%	?	-13%	?	-14%
COc1ccccc1/C=C\C=N\n1c(-c2ccc(Cl)cc2Cl)n[nH]c1=S	-5%	?	10µM*	7.9µM*	-2%
Cc1c(O)ccc(C(=O)COc2ccccc2F)c1O	0%	?	-9%	23%	?
COc1ccccc1-c1cn[nH]c1-c1ccc(OCc2ccc([N+](=O)[O-])cc2)cc1O	-1%	4%	-21%	?	?
NC(=O)c1nnsc1-c1ccco1	14%	-1%	nt	nt	nt
CN(C)CCCNC(=O)c1cc2sc3ccccc3c2s1	?	7.3µM*	-1%	-20%	?
CCC(C(=O)Nc1ccc([N+](=O)[O-])cn1)c1ccccc1 (centres undefined)	3%	0%	5%	6%	-14%
CCc1ccccc1NC(=O)CSC1=C(C#N)C(c2ccc(O)c(OC)c2)C2=C(CCCC2=O)N1 (centres undefined)	?	16µM*	-1%	?	-29%
CCN(CC)C(=O)COc1ccc(/C(C)=N/Nc2ncc(Cl)cc2Cl)cc1	4%	-16%	?	6.3µM*	-22%
